The results in this text go back to PubChem BioAssay (NCI).

Compounds without any hit were thinned out: in the full panel of roughly 79,000, 15% have a hit. Unmarked numbers belong to inactive results. Calls of active or inactive are those of the source. No stated cut-off is given here; in the data, active means growth inhibition above about 70%; inactive means the rest.

The nature of this experiment: NCI Yeast Anticancer Drug Screen. Data for the sgs1 mgt1 strain (AID 161).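 Further: 0% = growth of cultures given vehicle only.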 As to conditions: S. cerevisiae sgs1 mgt1 strain, at 50.0 µM, active compounds read high. The method in brief:
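Compounds are added to genetically altered yeast, and growth is compared with cultures given vehicle alone to give percent inhibition.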
On to `CC(=O)OCCOCCCl`, for which the growth inhibition is 1.5%.

On to `Cc1ccc(Sc2ccc3ccccc3c2)nc1`, for which the growth inhibition is -17.6%. For `CC(C)=C1C2CCC1[C@H](COS(C)(=O)=O)[C@@H]2COS(C)(=O)=O`, the growth inhibition was 4.45%. With `N[C@@H]1CCCC[C@H]1O`, the growth inhibition was -8.7%. Regarding `CCC1=CCN2CCC34c5cc(C6(C(=O)OC)CC7CC(CC)CN(CCc8c6[nH]c6ccccc86)C7)c(OC)cc5N(C)C3C(O)(C(=O)OC)C(OC(C)=O)C1C24` (configuration not stated), the growth inhibition is -3.95%. The same measure for `COC(=O)C1(CC(=O)c2ccc(F)cc2)NC(=S)NC(=O)C1C#N` (configuration not stated): -8.3%; for `Cn1c(=O)c2c(nc(Br)n2CC(=O)c2ccc([N+](=O)[O-])cc2)n(C)c1=O`: 22.1%; for `CC(=O)NC(C)c1ccc2ccccc2c1` (configuration not stated): 1.8%. The same measure for `O=C(NNC(=O)c1cccc(F)c1)c1cccc(F)c1`: -13.3%; for `CCOC(=O)C1=C(O)c2c(OC)ccc(OC)c2C(=O)C1=O`: -22.2%; for `NC(CSCC(=O)O)C(=O)O` (configuration not stated): 1.15%. The same measure for `Clc1c(Cl)c(Cl)c(CSCc2c(Cl)c(Cl)c(Cl)c(Cl)c2Cl)c(Cl)c1Cl`: -12.2%; for `CCCCCCCNc1ccc(C(=O)OCC)cc1`: -1.95%. In the case of `Oc1c(Cl)cc(N=Cc2ccc(N(CCCCl)CCCCl)cc2)cc1Cl`, the growth inhibition was 94.8% (active).

In the case of `COc1ccc2c3ccc4c(c3n(C)c2c1)C(=O)c1ccccc1C4=O`, the growth inhibition is -53%.

Consider `Cc1ccsc1/C=N/Nc1ncccn1`, for which the growth inhibition is 23.4%. As for `O=C1Nc2ccccc2C1=O`, the growth inhibition was -31.8%.
